# Measured values from PMC7862700, “An all-to-all approach to the identification of sequence-specific readers for epigenetic DNA modifications on cytosine”.
# Columns and labels:
# Test in all cases: DAPPL (digital affinity profiling via proximity ligation, sequencing); 10 mM Tris-HCl pH 7.5, 50 mM NaCl, 1 mM DTT, 4% glycerol, room temperature, 30 min; GST-TFs on glutathione beads, 16-mer random dsDNA library, 0.1% formaldehyde crosslink after washing; high values mean tight binding
# [1] = biological target: T1, FLI1 (Homo sapiens, UniProt Q01543 1-452); conditions: protein: recombinant; tags: N-terminal GST; dsDNA, one strand shown
# T1 sequence: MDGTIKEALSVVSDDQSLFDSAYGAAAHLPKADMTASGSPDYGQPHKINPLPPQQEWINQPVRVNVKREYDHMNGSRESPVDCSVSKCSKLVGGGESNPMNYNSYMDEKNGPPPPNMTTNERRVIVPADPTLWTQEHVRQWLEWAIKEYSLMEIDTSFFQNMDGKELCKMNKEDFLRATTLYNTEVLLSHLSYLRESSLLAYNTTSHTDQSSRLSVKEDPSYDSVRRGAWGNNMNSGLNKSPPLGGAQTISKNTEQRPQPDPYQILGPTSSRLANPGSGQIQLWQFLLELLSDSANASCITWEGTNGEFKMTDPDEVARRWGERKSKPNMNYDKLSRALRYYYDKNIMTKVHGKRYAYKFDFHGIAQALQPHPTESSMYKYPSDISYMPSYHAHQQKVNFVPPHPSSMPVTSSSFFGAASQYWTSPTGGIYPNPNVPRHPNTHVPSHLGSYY
# Method in brief: (§1)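 GST fusions of human transcription factors were expressed in yeast and captured with glutathione beads. Once given DNA barcodes and pooled alongside a tag-only sample, they were incubated for 30 min at room temperature with 200 nmole of a random double-stranded 16-mer DNA library in Tris/NaCl/DTT/glycerol buffer, then washed, crosslinked (0.1% formaldehyde), proximity-ligated, PCR-amplified and sequenced on an Illumina NextSeq500. The binding signal of each hexamer is its read frequency for a factor divided by its frequency for the tag-only sample.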
# [2] = biological target: T2, ELK1 (Homo sapiens, UniProt P19419 1-428); conditions: protein: recombinant; tags: N-terminal GST; dsDNA, one strand shown
# T2 sequence: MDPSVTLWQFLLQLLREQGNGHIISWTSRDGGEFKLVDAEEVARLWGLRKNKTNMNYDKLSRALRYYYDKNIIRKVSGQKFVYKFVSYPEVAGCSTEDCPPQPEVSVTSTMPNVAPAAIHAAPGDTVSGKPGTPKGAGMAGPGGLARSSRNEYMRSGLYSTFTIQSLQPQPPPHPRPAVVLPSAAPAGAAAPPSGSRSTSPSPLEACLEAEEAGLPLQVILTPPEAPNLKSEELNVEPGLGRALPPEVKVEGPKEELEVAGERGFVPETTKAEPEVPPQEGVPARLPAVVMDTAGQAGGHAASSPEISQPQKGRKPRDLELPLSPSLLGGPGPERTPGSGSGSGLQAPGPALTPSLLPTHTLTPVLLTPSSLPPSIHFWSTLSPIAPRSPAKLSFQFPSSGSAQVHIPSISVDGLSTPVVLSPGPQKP
# Method in brief: as §1
# [3] = biological target: T3, GABPA (Homo sapiens, UniProt Q06546 1-454); conditions: protein: recombinant; tags: N-terminal GST; dsDNA, one strand shown
# T3 sequence: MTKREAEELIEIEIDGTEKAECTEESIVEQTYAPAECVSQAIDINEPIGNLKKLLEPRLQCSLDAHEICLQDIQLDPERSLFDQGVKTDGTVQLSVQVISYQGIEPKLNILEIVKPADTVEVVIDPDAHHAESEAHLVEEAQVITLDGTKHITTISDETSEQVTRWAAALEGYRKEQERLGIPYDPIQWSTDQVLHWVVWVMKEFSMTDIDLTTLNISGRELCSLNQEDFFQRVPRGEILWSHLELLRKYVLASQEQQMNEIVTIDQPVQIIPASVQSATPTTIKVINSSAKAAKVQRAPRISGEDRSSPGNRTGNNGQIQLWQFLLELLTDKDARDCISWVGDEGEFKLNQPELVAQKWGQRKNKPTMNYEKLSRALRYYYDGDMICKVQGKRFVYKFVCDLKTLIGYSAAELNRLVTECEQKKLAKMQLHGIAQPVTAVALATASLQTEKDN
# Method in brief: as §1
# [4] = biological target: T4, ERG (Homo sapiens, UniProt P11308 1-479); conditions: protein: recombinant; tags: N-terminal GST; dsDNA, one strand shown
# T4 sequence: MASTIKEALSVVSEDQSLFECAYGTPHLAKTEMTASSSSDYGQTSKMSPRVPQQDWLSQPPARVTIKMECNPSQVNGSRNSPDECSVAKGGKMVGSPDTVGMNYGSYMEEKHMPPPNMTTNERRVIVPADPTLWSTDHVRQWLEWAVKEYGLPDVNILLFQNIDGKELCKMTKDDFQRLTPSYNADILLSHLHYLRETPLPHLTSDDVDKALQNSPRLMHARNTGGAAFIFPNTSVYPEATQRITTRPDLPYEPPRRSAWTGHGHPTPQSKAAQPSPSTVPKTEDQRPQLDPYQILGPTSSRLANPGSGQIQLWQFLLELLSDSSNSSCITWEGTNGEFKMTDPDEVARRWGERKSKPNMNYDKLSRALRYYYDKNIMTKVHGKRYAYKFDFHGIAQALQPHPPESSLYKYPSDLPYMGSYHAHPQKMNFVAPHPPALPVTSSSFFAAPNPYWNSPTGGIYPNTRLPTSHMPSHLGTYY
# Method in brief: as §1
# [5] = biological target: ELF1 (Homo sapiens, UniProt P32519 1-619); conditions: protein: recombinant; tags: N-terminal GST; dsDNA, one strand shown
# ELF1, sequence (P32519 whole entry): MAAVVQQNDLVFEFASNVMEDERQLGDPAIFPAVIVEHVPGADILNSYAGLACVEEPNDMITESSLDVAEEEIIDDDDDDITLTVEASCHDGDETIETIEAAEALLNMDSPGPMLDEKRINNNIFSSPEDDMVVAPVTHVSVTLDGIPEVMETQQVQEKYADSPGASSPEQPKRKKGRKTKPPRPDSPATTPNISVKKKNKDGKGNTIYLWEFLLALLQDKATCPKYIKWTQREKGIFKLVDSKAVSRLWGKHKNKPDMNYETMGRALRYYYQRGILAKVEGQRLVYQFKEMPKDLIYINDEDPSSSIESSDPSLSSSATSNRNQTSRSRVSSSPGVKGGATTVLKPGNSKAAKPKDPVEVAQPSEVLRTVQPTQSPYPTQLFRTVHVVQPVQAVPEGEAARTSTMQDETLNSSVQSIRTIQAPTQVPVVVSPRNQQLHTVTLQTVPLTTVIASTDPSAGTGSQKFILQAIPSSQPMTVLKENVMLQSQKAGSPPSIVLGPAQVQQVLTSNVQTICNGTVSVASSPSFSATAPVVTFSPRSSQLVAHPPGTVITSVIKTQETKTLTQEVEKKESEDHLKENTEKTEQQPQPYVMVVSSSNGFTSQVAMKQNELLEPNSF
# Method in brief: as §1
# [6] = biological target: T5, EHF (Homo sapiens, UniProt Q9NZC4 1-300); conditions: protein: recombinant; tags: N-terminal GST; dsDNA, one strand shown
# T5 sequence: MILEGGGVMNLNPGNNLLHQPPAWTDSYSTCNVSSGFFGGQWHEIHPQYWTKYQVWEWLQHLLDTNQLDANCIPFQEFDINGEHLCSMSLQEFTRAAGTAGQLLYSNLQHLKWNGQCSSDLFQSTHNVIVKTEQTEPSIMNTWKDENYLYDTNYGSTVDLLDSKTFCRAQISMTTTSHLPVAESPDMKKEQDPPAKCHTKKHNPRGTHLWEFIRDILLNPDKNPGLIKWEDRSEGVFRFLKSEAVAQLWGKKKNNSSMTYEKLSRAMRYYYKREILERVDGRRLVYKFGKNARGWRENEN
# Method in brief: as §1
# [7] = biological target: SPI1 (Homo sapiens, UniProt P17947 1-270); conditions: protein: recombinant; tags: N-terminal GST; dsDNA, one strand shown
# Method in brief: as §1
# [8] = biological target: SPIB (Homo sapiens, UniProt Q01892 1-262); conditions: protein: recombinant; tags: N-terminal GST; dsDNA, one strand shown
# SPIB, sequence (Q01892 whole entry): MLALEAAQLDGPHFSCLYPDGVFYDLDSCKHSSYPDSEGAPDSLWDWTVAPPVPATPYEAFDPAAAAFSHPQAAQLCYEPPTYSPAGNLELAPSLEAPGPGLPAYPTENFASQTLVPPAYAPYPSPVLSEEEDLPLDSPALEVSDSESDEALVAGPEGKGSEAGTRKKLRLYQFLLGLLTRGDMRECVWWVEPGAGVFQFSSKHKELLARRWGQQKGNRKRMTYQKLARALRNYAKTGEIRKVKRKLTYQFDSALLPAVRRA
# Method in brief: as §1
# [9] = biological target: T6, ELK3 (Homo sapiens, UniProt P41970 1-407); conditions: protein: recombinant; tags: N-terminal GST; dsDNA, one strand shown
# T6 sequence: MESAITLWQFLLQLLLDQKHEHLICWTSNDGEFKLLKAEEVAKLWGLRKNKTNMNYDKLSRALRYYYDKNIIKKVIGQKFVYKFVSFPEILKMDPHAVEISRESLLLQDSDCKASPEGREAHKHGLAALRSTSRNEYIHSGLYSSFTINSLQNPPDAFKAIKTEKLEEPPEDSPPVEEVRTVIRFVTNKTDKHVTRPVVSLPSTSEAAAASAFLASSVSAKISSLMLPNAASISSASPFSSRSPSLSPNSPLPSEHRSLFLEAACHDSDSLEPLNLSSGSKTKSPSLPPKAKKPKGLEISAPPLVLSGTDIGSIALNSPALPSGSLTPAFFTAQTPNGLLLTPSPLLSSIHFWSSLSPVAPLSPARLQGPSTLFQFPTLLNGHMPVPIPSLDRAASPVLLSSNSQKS
# Method in brief: as §1
# [10] = biological target: T7, FEV (Homo sapiens, UniProt Q99581 1-238); conditions: protein: recombinant; tags: N-terminal GST; dsDNA, one strand shown
# T7 sequence: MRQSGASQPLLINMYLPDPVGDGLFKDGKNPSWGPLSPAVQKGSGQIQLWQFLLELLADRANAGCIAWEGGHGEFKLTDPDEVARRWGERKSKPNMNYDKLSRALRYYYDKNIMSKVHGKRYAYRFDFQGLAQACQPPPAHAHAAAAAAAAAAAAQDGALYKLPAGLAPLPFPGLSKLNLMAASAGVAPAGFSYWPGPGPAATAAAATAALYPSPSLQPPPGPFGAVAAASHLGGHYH
# Method in brief: as §1
# [11] = biological target: ETV5 (Homo sapiens, UniProt P41161 1-510); conditions: protein: recombinant; tags: N-terminal GST; dsDNA, one strand shown
# ETV5, sequence (P41161 whole entry): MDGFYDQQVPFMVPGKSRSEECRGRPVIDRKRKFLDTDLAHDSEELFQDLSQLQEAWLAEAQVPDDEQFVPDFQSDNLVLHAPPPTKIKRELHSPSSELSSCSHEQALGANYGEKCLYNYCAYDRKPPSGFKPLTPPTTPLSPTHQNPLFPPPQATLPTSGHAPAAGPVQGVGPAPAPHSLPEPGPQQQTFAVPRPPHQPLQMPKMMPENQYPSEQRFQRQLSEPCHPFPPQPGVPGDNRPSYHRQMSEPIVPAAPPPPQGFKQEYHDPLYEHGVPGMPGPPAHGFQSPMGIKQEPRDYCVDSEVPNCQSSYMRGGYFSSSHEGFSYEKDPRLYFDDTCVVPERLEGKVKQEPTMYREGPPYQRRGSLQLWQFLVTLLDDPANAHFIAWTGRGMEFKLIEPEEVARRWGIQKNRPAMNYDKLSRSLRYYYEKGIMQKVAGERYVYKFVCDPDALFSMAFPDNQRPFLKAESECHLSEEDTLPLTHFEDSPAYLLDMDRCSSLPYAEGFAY
# Method in brief: as §1
# [12] = biological target: HSF1 (Homo sapiens, UniProt Q00613 1-529); conditions: protein: recombinant; tags: N-terminal GST; chain copies: 3; dsDNA, one strand shown
# HSF1, sequence (Q00613 whole entry): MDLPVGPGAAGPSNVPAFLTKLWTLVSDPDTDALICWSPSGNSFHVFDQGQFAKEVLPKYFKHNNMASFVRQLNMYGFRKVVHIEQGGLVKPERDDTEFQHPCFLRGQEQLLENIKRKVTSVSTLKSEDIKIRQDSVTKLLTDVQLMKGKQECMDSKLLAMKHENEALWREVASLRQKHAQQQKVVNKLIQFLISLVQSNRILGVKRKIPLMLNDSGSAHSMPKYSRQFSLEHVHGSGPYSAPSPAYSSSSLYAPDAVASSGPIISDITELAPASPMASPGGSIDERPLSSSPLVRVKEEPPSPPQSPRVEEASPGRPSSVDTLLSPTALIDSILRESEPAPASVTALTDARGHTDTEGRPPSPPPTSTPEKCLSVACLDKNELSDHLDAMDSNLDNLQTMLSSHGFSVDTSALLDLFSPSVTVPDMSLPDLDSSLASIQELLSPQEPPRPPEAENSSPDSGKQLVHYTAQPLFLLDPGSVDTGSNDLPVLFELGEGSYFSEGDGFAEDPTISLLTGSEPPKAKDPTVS
# Method in brief: as §1
# [13] = biological target: T8, SPIC (Homo sapiens, UniProt Q8N5J4 1-248); conditions: protein: recombinant; tags: N-terminal GST; dsDNA, one strand shown
# T8 sequence: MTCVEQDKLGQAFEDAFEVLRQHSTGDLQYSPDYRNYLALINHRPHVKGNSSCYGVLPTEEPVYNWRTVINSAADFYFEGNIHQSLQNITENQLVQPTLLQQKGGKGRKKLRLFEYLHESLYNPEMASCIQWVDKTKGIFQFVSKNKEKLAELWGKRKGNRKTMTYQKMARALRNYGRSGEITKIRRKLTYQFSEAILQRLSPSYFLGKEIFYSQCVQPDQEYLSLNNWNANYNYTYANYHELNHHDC
# Method in brief: as §1
# [14] = biological target: ELF4 (Homo sapiens, UniProt Q99607 1-663); conditions: protein: recombinant; tags: N-terminal GST; dsDNA, one strand shown
# ELF4, sequence (Q99607 whole entry): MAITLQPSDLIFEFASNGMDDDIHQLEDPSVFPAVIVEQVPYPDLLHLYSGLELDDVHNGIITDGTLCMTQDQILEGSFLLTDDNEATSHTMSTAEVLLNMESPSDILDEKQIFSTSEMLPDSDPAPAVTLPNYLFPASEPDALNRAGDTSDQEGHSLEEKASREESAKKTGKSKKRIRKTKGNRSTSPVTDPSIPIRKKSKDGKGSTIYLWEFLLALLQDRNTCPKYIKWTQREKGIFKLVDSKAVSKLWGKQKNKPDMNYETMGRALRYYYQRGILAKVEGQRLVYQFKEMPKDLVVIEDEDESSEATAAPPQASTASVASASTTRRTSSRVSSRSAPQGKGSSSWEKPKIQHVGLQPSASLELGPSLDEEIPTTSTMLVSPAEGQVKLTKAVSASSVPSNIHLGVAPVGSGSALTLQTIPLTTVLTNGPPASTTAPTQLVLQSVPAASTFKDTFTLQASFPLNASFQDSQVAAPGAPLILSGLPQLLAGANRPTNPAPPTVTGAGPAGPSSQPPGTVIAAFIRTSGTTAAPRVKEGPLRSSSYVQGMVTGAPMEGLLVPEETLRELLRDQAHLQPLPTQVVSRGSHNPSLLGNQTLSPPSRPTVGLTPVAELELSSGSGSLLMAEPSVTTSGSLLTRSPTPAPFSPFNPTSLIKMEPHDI
# Method in brief: as §1
# [15] = biological target: T9, ELK4 (Homo sapiens, UniProt P28324-2 1-405); conditions: protein: recombinant; tags: N-terminal GST; dsDNA, one strand shown
# T9 sequence: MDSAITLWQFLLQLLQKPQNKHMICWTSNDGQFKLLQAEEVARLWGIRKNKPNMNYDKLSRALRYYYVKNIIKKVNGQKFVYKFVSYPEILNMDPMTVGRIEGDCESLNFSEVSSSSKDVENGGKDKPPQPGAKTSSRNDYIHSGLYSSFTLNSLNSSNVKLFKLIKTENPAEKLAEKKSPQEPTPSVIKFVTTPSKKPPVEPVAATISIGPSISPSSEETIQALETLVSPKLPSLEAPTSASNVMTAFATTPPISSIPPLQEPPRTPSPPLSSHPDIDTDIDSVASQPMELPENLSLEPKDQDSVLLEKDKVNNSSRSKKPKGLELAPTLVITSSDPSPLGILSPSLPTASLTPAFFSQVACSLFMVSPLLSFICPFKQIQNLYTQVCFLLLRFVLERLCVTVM
# Method in brief: as §1
# [16] = biological target: T10, ETV2 (Homo sapiens, UniProt O00321 1-342); conditions: protein: recombinant; tags: N-terminal GST; dsDNA, one strand shown
# T10 sequence: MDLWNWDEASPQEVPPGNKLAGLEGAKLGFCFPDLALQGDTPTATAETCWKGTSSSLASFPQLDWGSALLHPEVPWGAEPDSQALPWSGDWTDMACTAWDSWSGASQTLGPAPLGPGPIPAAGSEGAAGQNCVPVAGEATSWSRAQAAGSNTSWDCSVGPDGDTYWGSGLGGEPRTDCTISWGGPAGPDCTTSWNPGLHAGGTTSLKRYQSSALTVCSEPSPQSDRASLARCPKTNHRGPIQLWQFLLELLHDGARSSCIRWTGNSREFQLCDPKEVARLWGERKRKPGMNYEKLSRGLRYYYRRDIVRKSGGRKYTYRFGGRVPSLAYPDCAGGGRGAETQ
# Method in brief: as §1
# [17] = biological target: T11, ELF3 (Homo sapiens, UniProt P78545 1-371); conditions: protein: recombinant; tags: N-terminal GST; dsDNA, one strand shown
# T11 sequence: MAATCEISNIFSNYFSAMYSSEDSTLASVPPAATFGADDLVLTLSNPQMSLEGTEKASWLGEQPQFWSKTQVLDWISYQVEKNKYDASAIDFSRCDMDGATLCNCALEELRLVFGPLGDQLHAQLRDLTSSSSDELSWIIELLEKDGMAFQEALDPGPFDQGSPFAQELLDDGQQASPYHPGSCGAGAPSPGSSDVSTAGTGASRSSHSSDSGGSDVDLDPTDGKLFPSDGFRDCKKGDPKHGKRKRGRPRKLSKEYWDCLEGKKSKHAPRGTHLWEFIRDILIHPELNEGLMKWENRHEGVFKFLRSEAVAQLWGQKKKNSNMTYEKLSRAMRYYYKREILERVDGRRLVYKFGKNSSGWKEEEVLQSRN
# Method in brief: as §1
# [18] = biological target: CRX (Homo sapiens, UniProt O43186 1-299); conditions: protein: recombinant; tags: N-terminal GST; dsDNA, one strand shown
# CRX, sequence (O43186 whole entry): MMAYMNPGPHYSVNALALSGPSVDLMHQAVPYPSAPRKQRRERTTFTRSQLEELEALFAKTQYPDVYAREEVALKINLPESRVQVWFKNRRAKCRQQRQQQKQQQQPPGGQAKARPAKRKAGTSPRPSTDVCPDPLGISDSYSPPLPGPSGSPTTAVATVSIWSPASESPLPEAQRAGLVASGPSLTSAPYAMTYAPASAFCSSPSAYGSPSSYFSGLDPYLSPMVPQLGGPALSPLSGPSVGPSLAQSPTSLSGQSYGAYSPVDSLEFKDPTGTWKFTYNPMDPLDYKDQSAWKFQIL
# Method in brief: as §1
# [19] = biological target: ETV1 (Homo sapiens, UniProt P50549 1-477); conditions: protein: recombinant; tags: N-terminal GST; dsDNA, one strand shown
# ETV1, sequence (P50549 whole entry): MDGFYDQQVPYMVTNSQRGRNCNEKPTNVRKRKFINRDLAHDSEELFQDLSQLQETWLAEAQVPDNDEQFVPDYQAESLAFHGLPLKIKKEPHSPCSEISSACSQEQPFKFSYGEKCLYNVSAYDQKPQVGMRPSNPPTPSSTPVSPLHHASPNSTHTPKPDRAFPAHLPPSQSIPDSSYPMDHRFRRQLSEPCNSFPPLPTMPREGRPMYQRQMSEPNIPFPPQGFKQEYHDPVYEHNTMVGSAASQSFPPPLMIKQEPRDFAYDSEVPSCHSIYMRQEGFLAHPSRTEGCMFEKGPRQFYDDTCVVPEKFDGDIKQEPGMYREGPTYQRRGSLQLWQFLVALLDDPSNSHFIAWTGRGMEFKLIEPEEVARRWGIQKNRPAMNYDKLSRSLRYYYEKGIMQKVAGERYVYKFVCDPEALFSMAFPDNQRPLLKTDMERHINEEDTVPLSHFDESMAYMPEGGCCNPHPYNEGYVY
# Method in brief: as §1
sequence,measurement,setting,value
GTTCCT,binding signal,[1],"1.73 fold enrichment (6-mer frequency, TF over GST control)"
same,binding signal,[2],"1.69 fold enrichment (6-mer frequency, TF over GST control)"
same,binding signal,[3],"1.64 fold enrichment (6-mer frequency, TF over GST control)"
same,binding signal,[4],"1.86 fold enrichment (6-mer frequency, TF over GST control)"
same,binding signal,[5],"1.72 fold enrichment (6-mer frequency, TF over GST control)"
same,binding signal,[6],"1.73 fold enrichment (6-mer frequency, TF over GST control)"
same,binding signal,[7],"2.34 fold enrichment (6-mer frequency, TF over GST control)"
same,binding signal,[8],"1.84 fold enrichment (6-mer frequency, TF over GST control)"
same,binding signal,[9],"1.77 fold enrichment (6-mer frequency, TF over GST control)"
same,binding signal,[10],"1.75 fold enrichment (6-mer frequency, TF over GST control)"
same,binding signal,[11],"1.91 fold enrichment (6-mer frequency, TF over GST control)"
same,binding signal,[12],"1.43 fold enrichment (6-mer frequency, TF over GST control)"
same,binding signal,[13],"1.96 fold enrichment (6-mer frequency, TF over GST control)"
same,binding signal,[14],"1.6 fold enrichment (6-mer frequency, TF over GST control)"
same,binding signal,[15],"1.48 fold enrichment (6-mer frequency, TF over GST control)"
same,binding signal,[16],"1.65 fold enrichment (6-mer frequency, TF over GST control)"
same,binding signal,[17],"1.6 fold enrichment (6-mer frequency, TF over GST control)"
same,binding signal,[18],"1.07 fold enrichment (6-mer frequency, TF over GST control)"
same,binding signal,[19],"1.79 fold enrichment (6-mer frequency, TF over GST control)"
